Most compounds without a hit are left out; they make up all but 1.5% or so of the library.
MCL1-BIM inh = disrupts human MCL1 binding to BIM-BH3 peptide; Q07820; GST-MCL1 / FITC-Bim-BH3 fluorescence polarization; inhibition, % at 10.9 µM; hit rate 0.68% among 320,000; AID 2057;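 active means inhibition above the mean inhibition of all tested compounds plus 3 SD, set per campaign, cut at about 40% in these data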;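 further: 0% = DMSO wells and 100% = unlabeled Bim-BH3 peptide control; higher means more loss of mP so more displacement of Bim peptide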
EBV gp42 block = inhibitors of Epstein-Barr virus glycoprotein 42 | hit rate 0.42% among 220,000 | AID 1085 | inhibition, % (tested at 21.74 µM) | Q1HVG2 | Fluorescence polarization binding assay, mP read-out; in the data active means inhibition above about 50%
MEX-5 binding = C. elegans MEX-5 TCR-2 RNA binding activity. hit rate 0.38% among 300,000. AID 1832. Q9XUB2. MEX-5/FITC-TCR2 RNA binding, fluorescence polarization; active compounds read low. activity score (negative = inhibition of binding), % at 10 µM;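 active means inhibition past about -25% in most replicates, and total fluorescence under double the plate's negative control median, limit read from the data; inconclusive means replicates evenly split on the limit, or fluorescence at least double controls; inactive means too little inhibition in most replicates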;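 further: 0% = DMSO and -100% = 5 µM competing unlabeled TCR2 RNA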
Bcl-xL primary = inhibitors of human Bcl-xL; inhibition, % at 10.9 µM; Q07817; hit rate 0.7% among 320,000; AID 2129; GST-Bcl-xL / FITC-Bim BH3 peptide fluorescence polarization;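 active means inhibition above the mean of all tested compounds plus 3 SD, cutoff set per campaign, cut at about 30% in these data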;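 further: 0% = DMSO wells and 100% = unlabeled Bim-BH3 peptide competitor; inhibitors lower millipolarization by displacing the labeled peptide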
GLD-1 RNA inh = GLD-1-TGE RNA interaction inhibition (C. elegans); Q17339; purified GLD-1 + fluorescein TGE RNA, fluorescence polarization; inhibition, % at 5.96 µM; hit rate 0.44% among 320,000; AID 2280;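 active means percent inhibition above a per-plate cutoff, the plate mean of test compounds plus 3 SD, cut at about 30% in these data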;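 further: 0% = DMSO wells with GLD-1 and probe and 100% = wells lacking GLD-1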
Target sequence (Q17339 whole entry, looked up): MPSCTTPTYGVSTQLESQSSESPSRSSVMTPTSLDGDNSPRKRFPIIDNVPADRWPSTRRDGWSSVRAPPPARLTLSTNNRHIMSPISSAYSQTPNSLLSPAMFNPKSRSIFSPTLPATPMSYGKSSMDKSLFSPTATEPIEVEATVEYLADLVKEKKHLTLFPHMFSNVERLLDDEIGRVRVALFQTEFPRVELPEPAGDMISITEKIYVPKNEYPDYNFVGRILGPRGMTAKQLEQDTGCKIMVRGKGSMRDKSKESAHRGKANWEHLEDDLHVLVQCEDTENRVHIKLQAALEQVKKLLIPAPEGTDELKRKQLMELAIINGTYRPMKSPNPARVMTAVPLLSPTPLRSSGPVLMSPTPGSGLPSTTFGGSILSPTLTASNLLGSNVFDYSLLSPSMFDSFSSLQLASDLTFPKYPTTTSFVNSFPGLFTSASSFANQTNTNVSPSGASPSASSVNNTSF
eLon inh = inhibits E. coli Lon protease. P0A9M0. purified E. coli Lon protease, fluorescence polarization. inhibition, % at 7.94 µM. hit rate 0.42% among 360,000. AID 602123; in the data active means inhibition above about 13%, passing the limit was not always enough;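 further: 0% = enzyme with probe and DMSO and 100% = no enzyme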
* = called active by the depositor; ? = inconclusive; · = not tested or not shown; + = active, no number.

SMILES	MCL1-BIM inh	EBV gp42 block	MEX-5 binding	Bcl-xL primary	GLD-1 RNA inh	eLon inh
CCC1(CC)Cc2ccccc2-c2nc(CN(C)C)[nH]c(=O)c21	3	·	3	5	-6	2
COc1cc2c(cc1OC)C(c1ccc(-c3cc(Cl)ccc3Cl)o1)=NCC2	-17	-15	-1	-1	-10	-6
Cc1nc2c3ccccc3nc(NNC(=O)CCC(=O)NC(C)C)n2n1	5	0	-42*	5	1	-6
CC1CC(=O)Nc2ccccc2N1S(=O)(=O)c1ccccc1 (stereo not given)	4	-10	2	2	-5	-6
CS(=O)(=O)n1nc(-c2ccc(Cl)cc2)nc1SCc1ccccc1	-3	87*	1	-2	6	6
O=C(N/N=C/c1cc(Cl)cc([N+](=O)[O-])c1O)c1ccccc1NS(=O)(=O)c1cccs1	9	-2	-47*	-2	-3	5
Nc1ccc(-c2cnc3ccccc3n2)cc1	4	·	-1	2	5	-7
COc1ccc(N(CC(=O)N2CCCCCC2)S(C)(=O)=O)cc1Cl	4	·	-3	3	9	4
c1ccc2nc(-c3ccc(N4CCOCC4)cc3)ccc2c1	-7	-37	-2	-3	-18	0
Cc1cc(=O)oc2c(CN3CCCC3)c(O)c(Cl)cc12	26	·	-9	25	30	1
N#CC(C(=O)NCc1ccccc1)c1nc2ccccc2nc1N1CCCC1 (stereo not given)	8	-9	-97*	5	-11	-7
N=C(N)SCP(=O)(c1ccccc1)c1ccccc1	12	-12	6	6	3	6
Cc1ccc(NS(=O)(=O)c2cc(NC(=O)C(C)Oc3ccccc3)ccc2C)c(C)c1 (stereo not given)	7	-8	-1	8	7	10
CC1=CN2C(=N)/C(=C/c3ccc([N+](=O)[O-])o3)C(=O)N=C2S1	31	4	0	35*	12	-187
O=C(NNC(=O)c1ccccc1[N+](=O)[O-])c1cnccn1	2	-23	-65*	0	5	-1
O=C(Nc1sc2c(c1C(=O)O)CCCC2)c1ccc(Cl)cc1	-4	·	-1	4	3	-8
COc1cc(/C=C/C(=O)N2CCN(C(=O)/C=C/c3cc(OC)c(OC)c(OC)c3)CC2)cc(OC)c1OC	0	·	2	4	109*	-4
O=C(OCCN1C(=O)c2cccc3c(N4CCOCC4)ccc(c23)C1=O)c1cc(Cl)cc(Cl)c1	·	132*	·	·	·	·
CCN(CC(=O)Nc1c(C(=O)OC)[nH]c2ccccc12)c1ccc2c(c1)OCO2	37	3	-6	44*	3	10
Cc1cccc(C)c1Nc1nnc(SCc2cn3cccc(C)c3n2)s1	-4	2	0	-5	0	1
COc1ccccc1N1CCN(CC(O)COc2ccc3c(c2)CCC3)CC1 (stereo not given)	-1	-3	-1	4	3	0
Cc1cccc(NC(=O)CSc2nnc(-c3ccco3)c(-c3ccco3)n2)c1	·	0	·	·	·	8
CCN(CC(=O)NCc1cccs1)C(=O)c1ccc(S(=O)(=O)Nc2ccccc2)cc1	2	·	0	5	-2	-6
O=C(/C=C/c1ccc(O)c(O)c1)c1ccccc1O	-6	-16	-38*	-3	1	-11
Oc1[nH]c2ccccc2c1N=NC(=S)N1CCOCC1	7	-7	-41*	0	-2	-1
SMILES	MCL1-BIM inh	EBV gp42 block	MEX-5 binding	Bcl-xL primary	GLD-1 RNA inh	eLon inh
Cc1ccc(C(=O)CSc2ncn[nH]2)cc1	-10	-15	2	-6	-2	3
COC(=O)c1ccc(COc2ccc(/C=C(\C#N)c3nc4ccccc4[nH]3)cc2OC)o1	4	-42	-30*	3	1	-13
COC(=O)c1ccc(/C=N\N2CCN(Cc3ccc(C)cc3)CC2)cc1	4	-21	1	2	1	142*
COc1cc(OC)c2c(O)c3c(c(-c4c5c(c(O)c6c(OC)cc(OC)cc46)CO[C@@H](C)[C@H]5O)c2c1)[C@H](O)[C@H](C)OC3	56*	13	?	24	27	-19
CCc1nn(C)c2c(=O)c(=O)c2n(C)[nH]1	38	23	-18	33*	24	8
COc1ccc(NC(=O)c2nc3nccc(C)n3n2)cn1	36	12	-19	34*	13	-6
O=C1NC(=Nc2ccccc2Cl)S/C1=C\c1cc([N+](=O)[O-])ccc1O	-89	·	-40*	-42	-36	-309
CC(=O)c1cccc(NC(=O)CC2SC(N3CCCCC3)=NC2=O)c1 (stereo not given)	0	-17	-1	1	-5	-5
COCCNC(=O)CCC(=O)NNc1nc2ccccc2c2nc(C)nn12	-4	-13	-45*	3	-4	6
CC(=O)c1sc(N/N=C\c2ccccc2O)nc1C	-50	-12	-2	-32	-58	-163
Cc1cc(/C=C2\SC(=S)N(Cc3ccco3)C2=O)c(C)n1-c1ccccc1	-29	55*	-22	-10	32*	-150
Fc1ccc(Br)cc1C1C=C(c2ccc(Br)s2)Nc2ncnn21 (stereo not given)	-2	-18	-2	38*	19	-23
O=C(/C=C(\O)c1ccccc1)C(=O)NNC(=O)c1ccccc1[N+](=O)[O-]	3	·	-48*	6	8	-8
Oc1c(C=Nc2ccccc2Cl)[nH]c2ccccc12	28	3	-29*	39*	12	9
Cc1ccc(-c2nc(C=Nc3ccccc3)c(O)o2)cc1	-9	-7	-10	-8	-10	-2
O=C1CS/C(=N/N=C/c2cccs2)N1	-19	-34	-32*	-13	-2	1
CCOC(=O)C(C)On1c(-c2ccccc2)nc2ccc([N+](=O)[O-])cc21 (stereo not given)	2	-6	0	5	8	4
COC(=O)c1cc(NC(=O)c2ccccc2)c(=O)oc1/C=C/Nc1ccc(Oc2ccccc2)cc1	·	186*	-9	·	·	-205
CC(=O)NC12CC3CC(C1)CC(C(=O)OCC(=O)Nc1ncc(Cl)c(C)c1Cl)(C3)C2	36	1	-4	37*	14	-1
O=C(Nc1nc(-c2ccco2)c(-c2ccco2)s1)c1c(F)cccc1Cl	15	·	·	6	12	-30
CCCN1C(=O)/C(=C\C=C2\N(CC)c3ccccc3C2(C)C)SC1=S	·	+	1	·	·	-139
O=C(O)c1cc(N=Nc2c(O)ccc3ccccc23)cc(C(=O)O)c1	·	-26	·	·	·	3
Cc1ccc(OCC(=O)Nc2ccc3c(c2)C(=O)NC3=O)cc1	-1	·	0	2	-2	0

Screening data from PubChem BioAssay.
